Results published in PubChem BioAssay (Tox21).
Inconclusive results are not listed. Where a call stands in place of a potency, no number is given. The source made the active and inactive calls. Calls follow the shape of the dose curve; as a rule, active = well fitted activation curve with a large enough effect in the repeat runs; inconclusive = weak or mixed curves; inactive = flat fitted curve, though single readings scatter.

Experiment: A CellTox Green Cytotoxicity Assay to monitor cytotoxicity in HEK293 cells - 16 hour (AID 1224888); also: nearly all actives have a fitted effect of over 35% in size
Conditions: CellTox Green fluorescence; series mostly up to 76.8 µM
Text: National Center for Advancing Translational Sciences [NCATS]
NIH Chemical Genomics Center [NCGC]
U.S. Environmental Protection Agency [EPA]
National Institutes of Environmental Health Sciences [NIEHS]
National Toxicology Program [NTP]
Cell-based models are critical for drug discovery. Determining the natural cytotoxic effects resulting from test compounds is an essential research activity. A CellTox Green Cytotoxicity Assay to monitor cytotoxicity in real time of continues cell culture during 40 hours of the compound treatment was used to screen Tox21 10K library compounds in Hek293 cells. CellTox Green Cytotoxicity Assay is a nonlytic, homogeneous, biofluorescent method to measure cytotoxicity in cell culture after experimental manipulation. The assay system uses a proprietary asymmetric cyanine dye that is excluded from viable cells but preferentially stains the dead cell's DNA. […] Viable cells produce no appreciable increases in fluorescence. Therefore, the fluorescence signal produced by the binding interaction with dead cell DNA is proportional to cytotoxicity.
The mixture of Hek293 cell suspension and reagents were dispensed at 600cells/6 ul/well in 1536-well tissue culture treated black solid bottom plates using a Multidrop dispenser. After the assay plates were incubated at a 37 C/5% CO2 incubator for 5 hours, 23 nL of compounds dissolved in DMSO, positive and negative controls was transferred to the assay plate by a pintool work station. The plates were incubated at 37 C for 40 hours. The fluorescence intensity were measured at 0h, 8h, 16h, 24h, 32h and 40h time points using ViewLux plate reader during compound treatment.

Structure (SMILES) | Potency
Nc1ccc(Cl)cc1 | inactive
CCCCCC[n+]1ccccc1 | inactive
CCCCCCCCn1cc[n+](C)c1 | inactive
O=C(O)C(Cl)(Cl)Cl | inactive
CC[N+]1(C)CCCC1 | inactive
CCCCCCCCCCCC(=O)O | inactive
CCCn1cc[n+](C)c1 | inactive
O=C(O)COc1ccc(Cl)cc1Cl | inactive
C[C@]12CCC(=O)C=C1CC[C@@H]1[C@@H]2CC[C@]2(C)C(=O)CC[C@@H]12 | inactive
CCNc1nc(Cl)nc(NCC)n1 | inactive
CCC(=O)C(CC(C)N(C)C)(c1ccccc1)c1ccccc1 (stereo not given) | inactive
CCCCn1cc[n+](C)c1C | inactive
N#CS | inactive
CCCC[n+]1cccc(C)c1 | inactive
O=[N+]([O-])O | inactive
Oc1ccccc1-c1ccccc1 | inactive
O=C(O)c1ccccc1O | inactive
Nc1ccc(-c2ccc(N)cc2)cc1 | inactive
CCCC[n+]1ccccc1C | inactive
COc1ccccc1N | inactive

Structure (SMILES) | Potency
C1CCC(NC2CCCCC2)CC1 | inactive
Cc1cc(Cl)ccc1OCC(=O)O | inactive
O=C(O)CC(O)(CC(=O)O)C(=O)O | inactive
CCCC[n+]1ccccc1 | inactive
C=CCOC(Cn1ccnc1)c1ccc(Cl)cc1Cl (stereo not given) | inactive
CCn1cc[n+](C)c1C | inactive
O=C(O)CCl | inactive
CCCCCCCCCCn1cc[n+](C)c1 | inactive
CNC | inactive
COCC(=O)N(c1c(C)cccc1C)C(C)C(=O)OC (stereo not given) | inactive
CC[n+]1ccccc1 | inactive
CN(C)[C@@H]1C(=O)C(C(N)=O)=C(O)[C@@]2(O)C(=O)C3=C(O)c4c(O)cccc4[C@@](C)(O)[C@H]3[C@H](O)[C@@H]12 | inactive
C[N+](C)(C)Cc1ccccc1 | inactive
O=c1[nH]c(=O)n(Cl)c(=O)n1Cl | inactive
CC[N+](CC)(CC)CC | inactive
Nc1ccccc1 | inactive
CCCC[N+]1(C)CCCCC1 | inactive
OCCOc1ccccc1 | inactive
O=C(O)C(Cl)Cl | inactive
CCC[N+]1(C)CCCCC1 | inactive
